# This is part of a sample that, as a whole, favours compounds with a hit. Of some 79,000 tested, about 15% had one in any assay. The source made the active and inactive calls. Rule as the data show it: active = growth inhibition above about 70%; inactive = the rest.
# Experiment: NCI Yeast Anticancer Drug Screen. Data for the rad50EPP+ strain (AID 151);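 also: 0% = growth of vehicle-treated control cultures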
# Conditions: S. cerevisiae rad50 mutant strain, at 11.0 µM, hits give high values
# Method in brief: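 Yeast strain carrying rad50 alteration (rad50EPP+) exposed to compounds; growth inhibition measured relative to vehicle-treated controls.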
row,Compound,growth inhibition
1,CCN(CC)CC[n+]1ccc2c(C)c3[nH]c4ccc(O)cc4c3c(C)c2c1,46% (inactive)
2,O=[n+]1c2ccc(Cl)cc2n([O-])c2ccc(Cl)cc21,35% (inactive)
3,CCOP(=O)(OCC)C(Cc1ccccc1)N=C(c1ccccc1)c1ccccc1 (stereo not drawn),44% (inactive)
4,CC[C@@]1(O)C(=O)OCc2c1cc1n(c2=O)Cc2cc3c(N)cccc3nc2-1,53% (inactive)
5,COC1C=COC2(C)Oc3c(C)c(O)c4c(c3C2=O)/C(=N/C2CCC(O)OC2C)C=C(NC(=O)/C(C)=C\C(=O)C2CC2C(O)C(C)C(O)C(C)C(OC(C)=O)C1C)C4=O (stereo not drawn),-14% (inactive)
6,COc1cc2c(c(OC)c1OC)-c1c(cc3c(c1OC)OCO3)CC(C)C(C)(O)C2OC(=O)c1ccccc1 (stereo not drawn),-26% (inactive)
7,O=c1ssc2ncccc12,45% (inactive)
8,O=C1C2C(C(=O)N1c1ccc(OCc3ccccc3)cc1)C1c3ccccc3C2C2CCCCN21 (stereo not drawn),0% (inactive)
9,COc1ccc(-c2cn(-c3ccc(I)cc3)c3ncnc(N)c23)cc1,6% (inactive)
10,CCOC(=O)C(NC(=O)c1ccccc1)(N1CCN(c2cc3c(cc2F)c(=O)c(C(=O)O)cn3C2CC2)CC1)C(F)(F)F (stereo not drawn),1% (inactive)
11,C/C(=N\O)C1CC2C=C(C#N)C1N(Cc1ccccc1)C2 (stereo not drawn),5% (inactive)
12,CC/C(=C(\c1ccccc1)c1ccc(OCCN(C)C)cc1)c1ccccc1,1% (inactive)
13,COc1ccccc1N=NC(C(=O)c1ccccc1)C(=O)c1ccccc1,1% (inactive)
14,CC(O)C(O)C(O)C(/C=N\Nc1ccccc1)=N/Nc1ccccc1 (stereo not drawn),39% (inactive)
15,COc1ccc(/C=C2\SC(=S)N(/C=C/c3nc4ccccc4[nH]c3=O)C2=O)cc1OC,21% (inactive)
16,N#CN=Nc1cc(Cl)c(N=NC#N)cc1Cl,6% (inactive)
17,Cc1ccc(S(=O)(=O)Oc2cc(Cl)c(Cl)cc2Cl)cc1,27% (inactive)
18,c1ccc2c(c1)Oc1cccc3cccc-2c13,34% (inactive)
19,O=C(c1ccc(Cl)cc1Cl)C(Cl)Cl,65% (inactive)
20,CC(C)C1=CCC2C(=C1)CCC1C(C)(C(=O)O)CCCC21C (stereo not drawn) (tested in a mixture with another compound),37% (inactive)

row,Compound,growth inhibition
1,COc1cc(/C=C2\CCc3ccccc3C2=O)cc(OC)c1OC,17% (inactive)
2,CC(=O)[O][Bi]([c]1ccccc1)[c]1ccccc1,18% (inactive)
3,S=C(N/N=C/c1ccccn1)Nc1ccc(Cl)cc1,1% (inactive)
4,COc1cc(CC2CC(c3ccc4c(c3)OCO4)OC2=O)cc(OC)c1OC (stereo not drawn),0% (inactive)
5,CNC1C(OC2C(OC3C(O)C(O)C(N=C(N)N)C(O)C3N=C(N)N)OC(C)C2(O)CO)OC(CO)C(O)C1O (stereo not drawn),-2% (inactive)
6,NNC(=O)CCc1ccc2ccc3ccccc3c2c1,15% (inactive)
7,Oc1ccc2ccccc2c1C(c1ccc(Cl)cc1)c1c(O)ccc2ccccc12,-55% (inactive)
8,CCCCN(CCCC)CCSc1ccc(Cl)cc1,13% (inactive)
9,CCC(C)COC(=O)c1ccc(N=Cc2ccc(C=Nc3ccc(C(=O)OCC(C)CC)cc3)cc2)cc1 (stereo not drawn),16% (inactive)
10,CC1(C)C(=O)OC(n2cc(F)c(=O)[nH]c2=O)C1=O (stereo not drawn),-7% (inactive)
11,O=[N+]([O-])CC(SCc1ccccc1)c1ccc2c(c1)OCO2 (stereo not drawn),97% (active)
12,COc1cc2c(cc1[N+](=O)[O-])C(=O)C(Br)(Br)CCC2,99% (active)
13,OCC1OC(OCC(O)C(O)C(O)C(/C=N/Nc2ccccc2)=N/Nc2ccccc2)C(O)C(O)C1O (stereo not drawn),38% (inactive)
14,COc1ccc(N=C2C(=O)Nc3ccc(Br)cc32)cc1,-11% (inactive)
15,Cn1c(=O)c2ccccc2c2ccccc21,52% (inactive)
16,CC[n+]1ccc2c(C)c3[nH]c4ccc(O)cc4c3c(C)c2c1,64% (inactive)
17,CC(=O)ON1C(=O)c2cccc3cccc(c23)C1=O,0% (inactive)
18,COc1ccc2ccc3ccccc3c2c1C=O,3% (inactive)
19,OC1CCCc2c1cc1ccc3cccc4ccc2c1c34 (stereo not drawn),46% (inactive)

# Same assay, conditions: S. cerevisiae rad50 mutant strain, at 33.0 µM, hits give high values
row,Compound,growth inhibition
1,CCN(CC)CC[n+]1ccc2c(C)c3[nH]c4ccc(O)cc4c3c(C)c2c1,88% (active)
2,O=[n+]1c2ccc(Cl)cc2n([O-])c2ccc(Cl)cc21,57% (inactive)
3,CCOP(=O)(OCC)C(Cc1ccccc1)N=C(c1ccccc1)c1ccccc1 (stereo not drawn),81% (active)
4,CC[C@@]1(O)C(=O)OCc2c1cc1n(c2=O)Cc2cc3c(N)cccc3nc2-1,54% (inactive)
5,COC1C=COC2(C)Oc3c(C)c(O)c4c(c3C2=O)/C(=N/C2CCC(O)OC2C)C=C(NC(=O)/C(C)=C\C(=O)C2CC2C(O)C(C)C(O)C(C)C(OC(C)=O)C1C)C4=O (stereo not drawn),-7% (inactive)
6,COc1cc2c(c(OC)c1OC)-c1c(cc3c(c1OC)OCO3)CC(C)C(C)(O)C2OC(=O)c1ccccc1 (stereo not drawn),-21% (inactive)
7,O=c1ssc2ncccc12,86% (active)
8,O=C1C2C(C(=O)N1c1ccc(OCc3ccccc3)cc1)C1c3ccccc3C2C2CCCCN21 (stereo not drawn),1% (inactive)
9,COc1ccc(-c2cn(-c3ccc(I)cc3)c3ncnc(N)c23)cc1,8% (inactive)
10,CCOC(=O)C(NC(=O)c1ccccc1)(N1CCN(c2cc3c(cc2F)c(=O)c(C(=O)O)cn3C2CC2)CC1)C(F)(F)F (stereo not drawn),2% (inactive)
11,C/C(=N\O)C1CC2C=C(C#N)C1N(Cc1ccccc1)C2 (stereo not drawn),9% (inactive)
12,CC/C(=C(\c1ccccc1)c1ccc(OCCN(C)C)cc1)c1ccccc1,97% (active)
13,COc1ccccc1N=NC(C(=O)c1ccccc1)C(=O)c1ccccc1,17% (inactive)
14,CC(O)C(O)C(O)C(/C=N\Nc1ccccc1)=N/Nc1ccccc1 (stereo not drawn),50% (inactive)
15,COc1ccc(/C=C2\SC(=S)N(/C=C/c3nc4ccccc4[nH]c3=O)C2=O)cc1OC,50% (inactive)
16,N#CN=Nc1cc(Cl)c(N=NC#N)cc1Cl,31% (inactive)
17,Cc1ccc(S(=O)(=O)Oc2cc(Cl)c(Cl)cc2Cl)cc1,28% (inactive)
18,c1ccc2c(c1)Oc1cccc3cccc-2c13,43% (inactive)
19,O=C(c1ccc(Cl)cc1Cl)C(Cl)Cl,94% (active)
20,CC(C)C1=CCC2C(=C1)CCC1C(C)(C(=O)O)CCCC21C (stereo not drawn) (tested in a mixture with another compound),42% (inactive)

row,Compound,growth inhibition
1,COc1cc(/C=C2\CCc3ccccc3C2=O)cc(OC)c1OC,30% (inactive)
2,CC(=O)[O][Bi]([c]1ccccc1)[c]1ccccc1,20% (inactive)
3,S=C(N/N=C/c1ccccn1)Nc1ccc(Cl)cc1,-6% (inactive)
4,COc1cc(CC2CC(c3ccc4c(c3)OCO4)OC2=O)cc(OC)c1OC (stereo not drawn),3% (inactive)
5,CNC1C(OC2C(OC3C(O)C(O)C(N=C(N)N)C(O)C3N=C(N)N)OC(C)C2(O)CO)OC(CO)C(O)C1O (stereo not drawn),-3% (inactive)
6,NNC(=O)CCc1ccc2ccc3ccccc3c2c1,34% (inactive)
7,Oc1ccc2ccccc2c1C(c1ccc(Cl)cc1)c1c(O)ccc2ccccc12,-50% (inactive)
8,CCCCN(CCCC)CCSc1ccc(Cl)cc1,35% (inactive)
9,CCC(C)COC(=O)c1ccc(N=Cc2ccc(C=Nc3ccc(C(=O)OCC(C)CC)cc3)cc2)cc1 (stereo not drawn),32% (inactive)
10,CC1(C)C(=O)OC(n2cc(F)c(=O)[nH]c2=O)C1=O (stereo not drawn),21% (inactive)
11,O=[N+]([O-])CC(SCc1ccccc1)c1ccc2c(c1)OCO2 (stereo not drawn),98% (active)
12,COc1cc2c(cc1[N+](=O)[O-])C(=O)C(Br)(Br)CCC2,100% (active)
13,OCC1OC(OCC(O)C(O)C(O)C(/C=N/Nc2ccccc2)=N/Nc2ccccc2)C(O)C(O)C1O (stereo not drawn),40% (inactive)
14,COc1ccc(N=C2C(=O)Nc3ccc(Br)cc32)cc1,6% (inactive)
15,Cn1c(=O)c2ccccc2c2ccccc21,87% (active)
16,CC[n+]1ccc2c(C)c3[nH]c4ccc(O)cc4c3c(C)c2c1,85% (active)
17,CC(=O)ON1C(=O)c2cccc3cccc(c23)C1=O,9% (inactive)
18,COc1ccc2ccc3ccccc3c2c1C=O,8% (inactive)
19,OC1CCCc2c1cc1ccc3cccc4ccc2c1c34 (stereo not drawn),57% (inactive)
